Screening data as filed in PubChem.
CYP2C19 inhib: human CYP2C19 inhibition; inhibition, % at 5 µM; P33261; CYP2C19 Supersomes, luciferin-H EGE luminescence, 30 min; 96,000 tested, 21% active;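 active = CYP2C19 inhibition above a set limit at 5 µM in the primary screen, cut at about 50% in these data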;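 also: plate controls were negative control wells for no effect and 2.5 mM tranylcypromine positive control for full effect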
sEH inh: blocks human soluble epoxide hydrolase activity | recombinant human sEH enzymatic activity assay | inhibition, % at 2 µM | 91,000 tested, 0.34% active | AID 707; in the data active = inhibition above about 80%
Target sequence (P34913 whole entry, looked up): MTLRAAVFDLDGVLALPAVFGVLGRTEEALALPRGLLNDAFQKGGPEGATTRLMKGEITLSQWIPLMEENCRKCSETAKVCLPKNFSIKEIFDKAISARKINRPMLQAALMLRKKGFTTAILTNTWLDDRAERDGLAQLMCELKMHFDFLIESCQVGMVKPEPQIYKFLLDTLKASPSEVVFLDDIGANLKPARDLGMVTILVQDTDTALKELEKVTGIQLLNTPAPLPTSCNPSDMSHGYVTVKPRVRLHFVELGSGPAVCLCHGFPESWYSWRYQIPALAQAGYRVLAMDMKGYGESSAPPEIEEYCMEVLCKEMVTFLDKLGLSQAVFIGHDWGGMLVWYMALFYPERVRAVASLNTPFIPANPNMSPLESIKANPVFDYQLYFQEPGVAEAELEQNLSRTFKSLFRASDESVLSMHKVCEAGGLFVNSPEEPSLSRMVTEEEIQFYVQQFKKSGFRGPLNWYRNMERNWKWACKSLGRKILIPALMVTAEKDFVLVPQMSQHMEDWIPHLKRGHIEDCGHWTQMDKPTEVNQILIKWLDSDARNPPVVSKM
CYP2C19 activ: increases human CYP2C19 enzyme activity; activation factor at 5 µM; recombinant CYP2C19, luciferin-H EGE luminescence; stronger effect = higher value; 0 = fully inhibited enzyme, 1 = untreated enzyme; 96,000 tested, under 10 active; AID 1025;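 active = activation factor of at least 2 at 5 µM in the primary screen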;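 also: 0 = wells with 2.5 mM tranylcypromine and 1 = vehicle-only wells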
CYP2C9 act: activators of human CYP2C9; AID 1024; 96,000 tested, 1.4% active; activation factor at 5 µM; recombinant CYP2C9, luciferin-H conversion, luminescence; stronger effect = higher value; factor 1 = untreated enzyme, 0 = blocked;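 active = activation factor of 2 or more for CYP2C9 at a 5 µM dose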;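 also: 0 = sulfaphenazole-blocked wells and 1 = vehicle-only wells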
CYP2C9 inhib: inhibitors of human CYP2C9 | P11712 | CYP2C9 Supersomes, luciferin-H conversion, luminescence | inhibition, % at 5 µM | 96,000 tested, 20% active;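 active = blocking of liver enzyme CYP2C9 beyond about 50% at 5 µM, limit read from the data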
sEH act: increases human soluble epoxide hydrolase activity. P34913. purified human sEH enzymatic activity, activator screen. activation, % at 2 µM. 91,000 tested, 0.04% active. AID 717; in the data active = activation above about 37%
* = called active by the depositor; / = not tested or not shown. Most compounds without a hit are left out; they make up all but 27% or so of the library.

SMILES | CYP2C19 inhib | sEH inh | CYP2C19 activ | CYP2C9 act | CYP2C9 inhib | sEH act
Cn1c(=O)oc2cc(S(=O)(=O)N3CCC(C(=O)N4CC=C(c5ccccc5)CC4)CC3)ccc21 | 73* | -4 | 0.3 | 1.1 | -5 | 1
COc1ccc(C(=O)Nc2c(Cl)cc(Cl)cc2C(=O)NCc2ccco2)cc1 | / | -2 | / | / | / | 4
Cc1ccc(SCCNC(=O)c2ccc(C)c([N+](=O)[O-])c2)cc1 | 51* | 58 | 0.5 | 0.5 | 47 | -57
O=C(NCCc1ccccc1)c1cccs1 | 53* | 7 | 0.5 | 1 | 5 | -6
C=CCOc1ccccc1C1NC(=O)NC(C)=C1C(=O)NCc1ccccc1 (stereo not drawn) | 18 | -8 | 0.8 | 0.6 | 41 | 7
COc1ccc(C)cc1NC(=O)C1CCCN1S(=O)(=O)c1ccc2c(c1)CCC(=O)N2 (stereo not drawn) | 39 | -18 | 0.6 | 1.6 | -60 | 17
COc1cc(C)c(S(=O)(=O)N2CCOCC2)cc1C(C)C | 53* | 4 | 0.5 | 0.9 | 10 | -4
O=C(NC1CCCCC1)C(c1cccnc1)N(C(=O)c1csnn1)C1CCCC1 (stereo not drawn) | / | 6 | / | / | / | -4
CCOC(=O)C1CN(S(=O)(=O)c2ccc(OC)cc2)c2cc(S(=O)(=O)CC)ccc2O1 (stereo not drawn) | 50* | 29 | 0.5 | 0.4 | 58* | -28
CN(C)c1cccc(C(=O)NCC2CCCO2)c1 (stereo not drawn) | 35 | 8 | 0.7 | 1 | -1 | -9
OC(Cn1cncn1)c1ccc(Cl)cc1 (stereo not drawn) | 95* | 2 | 0 | 0.4 | 58* | -3
Brc1ccc(CN2CCN(c3ccccn3)CC2)s1 | 99* | -8 | 0 | 0.1 | 90* | 10
O=c1[nH]c2cc3c(cc2cc1CN(Cc1cccnc1)Cc1nnnn1Cc1ccco1)OCCO3 | 40 | -1 | 0.6 | 0.6 | 39 | 2
COc1ccc2c(c1)C1=NN(/C(C)=C\C(C)=O)C(c3ccccc3)C1CC2 (stereo not drawn) | / | 3 | / | / | / | -2
COCc1cc(=O)[nH]c2cc(NC(=O)C3CC3)c(C)cc12 | 9 | 10 | 0.9 | 1 | 4 | -8
CC1(C)NC(=O)N(CC(O)CN2CCCCC2)C1=O (stereo not drawn) | -2 | 6 | 1 | 1 | 0 | -5
Cc1ccc(C2CC(=O)c3cnc(NC(=O)c4ccco4)nc3C2)cc1 (stereo not drawn) | 20 | -4 | 0.8 | 0.8 | 22 | 2
Clc1ncc(CN2CCN(Cc3ccccc3)CC2)s1 | 74* | / | 0.3 | 0.9 | 8 | /
CCOC(=O)C1=C(CN2CCC(C)CC2)NC(=O)NC1c1ccc(Cl)cc1 (stereo not drawn) | 78* | 34 | 0.2 | 0.1 | 89* | -34
CC(C)N(Cc1nc(-c2ccccc2)no1)C(=O)CN1C(=O)c2ccccc2C1=O | / | 3 | / | / | / | 0
Cc1cc2nc(CCN(C(=S)NCC(C)C)C3CCCC3)[nH]c2cc1C | 39 | -7 | 0.6 | 0.6 | 43 | 8
O=C(NC1CCCC1)C(NS(=O)(=O)c1cccc2nsnc12)c1ccccc1 (stereo not drawn) | 6 | 10 | 0.9 | 0.5 | 50* | -11
CCCCN1C(=O)c2ccc(C(=O)Nc3cccc(C)c3C)cc2C1=O | -5 | 23 | 1 | 1.2 | -16 | -21
COc1ccc(-c2nc(-c3ccccc3OC)no2)cc1OC | 61* | 10 | 0.4 | 1.5 | -52 | -11
O=C(NNC1=C(C(=O)C(F)(F)F)CCC1)c1ccc(Cl)cc1 | 2 | -1 | 1 | 0.5 | 50* | 1
SMILES | CYP2C19 inhib | sEH inh | CYP2C19 activ | CYP2C9 act | CYP2C9 inhib | sEH act
CSc1ccccc1NC(=O)Nc1ccccc1 | 58* | 2 | 0.4 | 0.7 | 30 | -3
COC(=O)C1=C(CSc2nc3c(cc2C#N)CN(C)CC3)OC(N)=C(C#N)C1c1ccccc1F (stereo not drawn) | / | 15 | / | / | / | -13
COc1ccccc1C(=O)NC(CCSC)C(=O)OCC(=O)NC(=O)NCc1ccco1 (stereo not drawn) | 18 | / | 0.8 | 0 | 97* | /
COCON1C(=O)CN(C(C)=O)C1c1ccc(Cl)cc1Cl (stereo not drawn) | 34 | -1 | 0.7 | 1 | -2 | 0
CCCCn1c(=O)n(CC(=O)Nc2ccc(OC)c(Cl)c2)c(=O)c2c1nc(CO)n2CCC | 79* | 4 | 0.2 | 0.1 | 90* | -5
Cc1cc(NC(=O)CC23CC4CC(C2)CC(CC(=O)Nc2cc(C)on2)(C4)C3)no1 | 14 | 10 | 0.9 | 0.9 | 11 | -8
CC1(C)Cc2nc3sc4c(=O)n(CC(=O)NCc5ccccc5)cnc4c3cc2CO1 | 8 | 2 | 0.9 | 0.6 | 43 | -2
